Screens from PubChem BioAssay.
Wnt bcat act – activators of Wnt/beta-catenin signaling; Wnt/beta-catenin reporter cell assay, activator, plate reader; activation, % at 9.35 µM; hit rate 1.2% among 300,000; AID 743398; in the data active means activation above about 30%, passing the limit was not always enough;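 further: 0% = neutral control wells and 100% = positive control wells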
SMARCA2 act – SMARCA2 function activation, primary screen; activation, % at 9.1 µM; MG213 cells, MMTV-luciferase reporter, dexamethasone, overnight; AID 652017; hit rate 1% among 370,000; in the data active means activation above about 7.8%;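 further: 0% = vehicle wells and 100% = reference activator wells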
HSF1 activator – increases HSF-1 driven luciferase reporter signal; NIH3T3-HGL HSF-1 luciferase reporter, MG132, 8 h; 100% = twice DMSO control signal; activation, % at 9 µM; hit rate 1.7% among 300,000;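 active means mean replicate activation of at least 50% with a set share of replicates each reaching 50%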;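 further: 0% = median of the neutral control wells and 100% = twice that signal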
esBAF inh – SWI/SNF esBAF complex inhibition; mouse ES cells, Bmi1-luciferase knock-in reporter, 24 h; 100% = twice the neutral-well signal; hit rate 2% among 350,000; reporter increase, % at 12.5 µM; AID 602393; in the data active means activation above about 40%;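 further: 0% = median of the plate's neutral control wells and 100% = double that signal; a rise in the Bmi1 reporter signal indicates esBAF inhibition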
HSF1 inh – HSF1 inhibition | NIH3T3-HGL HSE-luciferase, MG132-induced, luminescence 8 h; active compounds read low | activity change, negative = inhibition, % at 7.5 µM (by protocol) | hit rate 0.77% among 300,000 | AID 2098;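 active means more than half of replicate wells show activity change below -50%, luminescence cut by over half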;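 further: luciferase reports HSF-1 transcriptional activity via heat shock element; 0% = median of DMSO wells and -100% = zero luminescence signal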
MITF act – activators of MITF-driven TRPM1 promoter activity in SK-MEL-5 cells. SK-MEL-5 TRPM1-promoter luciferase, 24 h; % of positive control, neutral wells = 0. activation, % at 12.5 µM. hit rate 0.75% among 300,000. AID 588334;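 active means mean activation of at least 80% with every replicate also reaching 80%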;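 further: 0% = neutral control wells and 100% = parthenolide positive control wells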
* marks the source's active call; other numbers are inactive results; / = not tested or not shown. An excerpt weighted towards active compounds, which were near 4.3% of everything screened.

SMILES	Wnt bcat act	SMARCA2 act	HSF1 activator	esBAF inh	HSF1 inh	MITF act
COc1ccc(SCC2CN(C)CCC2c2ccc(F)cc2)cc1 (stereo not given)	1.6	2.8	67.0*	/	34.0	/
CN(C)CCc1nc2ccccc2c(=O)n1-c1ccccc1	/	/	81.1*	/	32.9	/
COc1ccc(N2C(=O)NC(=O)/C(=C\c3ccc([N+](=O)[O-])s3)C2=O)cc1	-0.2	-2.9	27.3	/	12.5	-17.5
CC=Cc1ccc2n(c1=O)C[C@@H]1[C@@H](CO)[C@H](C(=O)OC)[C@H]2N1C(=O)CC (mixture of isomers)	/	/	/	-0.9	/	/
COC(=O)[C@H]1[C@H](CO)[C@H]2Cn3c(ccc(-c4ccccc4F)c3=O)[C@@H]1N2CC1CCCC1	/	/	/	4.3	/	/
Cc1ccc2c(c1N)C(=O)c1ccccc1C2=O	44.3*	2.8	/	55.1*	/	94.6*
COc1ccc(N2C(=O)NC(=O)/C(=C/c3ccc([N+](=O)[O-])s3)C2=O)cc1	0.8	3.5	64.3*	/	20.8	/
CC(O)C1C=CC=CC(=O)OC2CC3OC4C5OC5(C)CCC4(COC(=O)C4OC4(C)C(O)CO1)C2(C)C31CO1 (stereo not given)	-24.6	-10.9	90.9*	/	90.9*	-69.6
CC(C)CC#Cc1ccc([C@H]2[C@H](CO)N3CCCCN(C(=O)Cc4ccccn4)C[C@@H]23)cc1	/	/	/	0.7	/	/
O=C1NC(=O)[C@]2(Cc3ccccc3N3CCN(c4ccccc4)CC32)C(=O)N1Cc1ccccc1 (stereo not given in full)	27.7	3.2	65.0*	21.4	22.1	-2.8
O=C(Cc1ccccc1)Oc1ccccc1N1C(=O)CCC1=O	-1.3	0.1	-69.5	/	-61.8*	2.0
CCOC(=O)c1c(-n2c(C)cc(/C=C3/C(=O)NC(=O)N(CC)C3=O)c2C)sc2c1CCCC2	-6.0	-7.7	-10.1	/	-10.7	4.9
CC1=CC2OC3CC4OC(=O)C=CC=CC(=O)OCCC(C)C(O)C(=O)OCC2(CC1O)C4(C)C31CO1 (stereo not given)	/	/	92.4*	/	92.4*	-85.6
COc1cccc(-c2ccc3n(c2=O)C[C@@H]2[C@@H](CO)[C@H](C(=O)O)[C@H]3N2Cc2ccccc2F)c1	/	/	/	1.8	/	/
COc1cccc(C2CCN(C)C2)c1 (stereo not given)	1.3	-2.7	/	-0.8	/	/
COc1ccc(-c2cc(C(=O)N3CCC4(CC3)OCCO4)c3ccccc3n2)cc1	8.1	1.4	-1.1	41.1*	5.8	48.0
CCOc1ccc(-c2cc(C(=O)N3CCC4(CC3)OCCO4)c3ccccc3n2)cc1	24.3	-1.3	/	/	/	100.0*
COC(=O)[C@H]1[C@H](CO)[C@H]2Cn3c(ccc(-c4ccccc4F)c3=O)[C@@H]1N2C(C)=O	/	/	/	-1.4	/	/
COC(=O)[C@@H]1[C@@H](CO)[C@@H]2Cn3c(ccc(C4=CCCCC4)c3=O)[C@H]1N2C(=O)CC1CC1	/	/	/	-0.8	/	/
CCOP(=O)(OCC)C(NC(=O)c1ccccc1Cl)=C(Cl)Cl	-0.6	-2.4	-4.9	3.9	-6.1	/
CC(=O)OC1C(=O)OCC23CCC4(C)OC4C2OC2CC(OC(=O)C=CC=CC(=O)OCCC1C)C3(C)C21CO1 (stereo not given)	0.8	-10.6	92.2*	/	92.2*	-82.4
COC(=O)[C@@H]1[C@@H](CO)[C@@H]2Cn3c(ccc(-c4ccccc4)c3=O)[C@H]1N2CC1CC1	/	/	/	-0.9	/	/
CCOP(=O)(C(NC(=O)c1ccccc1Cl)=C(Cl)Cl)c1ccccc1 (stereo not given)	-0.5	-1.4	90.3*	6.5	31.2	/
COc1ccc(CC2(CCc3ccncc3)C(=O)NC(=O)NC2=O)cc1OC	36.6*	-1.3	-2.8	-2.9	-4.1	-0.1
CCN1C(=O)NC(=O)/C(=C/c2cc(C)n(-c3sc(C)c(C)c3C#N)c2C)C1=O	3.8	-2.6	-68.2	/	-56.3*	3.3
CC1=CC2OC3CC4OC(=O)C=CC=CC(C(C)O)OCC(O)C(C)CC(=O)OCC2(CC1O)C4(C)C31CO1 (stereo not given)	-25.0	-9.9	/	/	/	/
COC(=O)[C@H]1[C@H](CO)[C@H]2Cn3c(ccc(C4=CCCC4)c3=O)[C@@H]1N2CC1CCCCC1	/	/	/	3.7	/	/
O=C(Cc1ccccc1)Oc1ccc(N2C(=O)CCC2=O)cc1	0.5	-0.7	-3.8	-6.8	-7.8	3.4
